Activity calls are given as the source filed them.
Key:
[1] = tested on: XIP peptide (Xip251-270) binding; assay: XIP fragment 251-270 binding compounds – biochemical, small-molecule microarray, fluorescence 635/667 nm, 0.1 µg/mL protein, primary screen (AID 1182); conditions: fluorescent protein binding, 635 nm, higher = more signal, called active from +8 up or from −8 down
XIP peptide (Xip251-270) = assay: compounds binding XIP fragment 251-270 – biochemical, small-molecule microarray, fluorescence 635/667 nm, 0.5 µg/mL protein, primary screen (AID 1183); conditions: fluorescence 635 nm, higher = more signal
[2] = blood-stage malaria parasite viability loss – strain 3D7, DAPI fluorescence, 100 nL, primary screen (AID 1184);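 also: parasites grown inside human red blood cells in medium with human serum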; conditions: P. falciparum 3D7 growth, 3 d, higher = more signal
[3] = molecular target: Homeobox protein Hox-A13 (Mus musculus) (UniProt Q62424); assay: disruptors of Hoxa13 oligonucleotide interaction – biochemical, fluorescence polarization, labeled oligonucleotide, primary screen (AID 1185); conditions: Hoxa13:DNA binding, 15 min, higher = more signal, called active from +8 up or from −8 down
Homeobox protein Hox-A13 (Mus musculus), sequence (Q62424 whole entry, looked up): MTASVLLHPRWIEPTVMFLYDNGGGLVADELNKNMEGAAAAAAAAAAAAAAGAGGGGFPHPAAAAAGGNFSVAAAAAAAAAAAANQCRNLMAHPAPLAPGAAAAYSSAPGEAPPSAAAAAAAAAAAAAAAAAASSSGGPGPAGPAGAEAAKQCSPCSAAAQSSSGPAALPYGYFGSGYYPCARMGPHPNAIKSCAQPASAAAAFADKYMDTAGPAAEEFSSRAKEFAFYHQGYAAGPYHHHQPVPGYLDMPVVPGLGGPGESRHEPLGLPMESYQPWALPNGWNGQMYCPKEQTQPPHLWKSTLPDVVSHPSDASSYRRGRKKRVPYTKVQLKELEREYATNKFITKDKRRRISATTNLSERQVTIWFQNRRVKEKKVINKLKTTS

| Compound | composite z-score [1] | composite z-score (XIP peptide (Xip251-270)) | z-score [2] | z-score [3] |
| --- | --- | --- | --- | --- |
| COc1ccc(-c2cnnc(CCCn3ccnc3-c3ccccc3)n2)cc1 | 0.0584 (inactive) | 0.492 | -0.964 | -3.52 (inactive) |
| COC(=O)[C@H](C)NC(=O)CCC1CC(OC(=O)NCc2cccc3ccccc23)CC2(CCCC(COC(=O)NCCC(C)C)O2)O1 (some centres not stated) | -0.477 (inactive) | 0.468 | -1.57 | -5.31 (inactive) |
| C#CCCCON=C1C[C@@H](O)[C@@H](O)[C@@H]2[C@@H]3C(=O)N(C[C@@H]4CCCO4)C(=O)[C@@H]3CC[C@@H]12 | 0.141 (inactive) | 0.384 | 1.38 | 0.866 (inactive) |
| CC(C)(C)N1C(=O)[C@H]2[C@H]3[C@H](O)[C@H](O)CC(=NNC(=O)OCc4ccccc4)[C@H]3CC[C@H]2C1=O | -0.401 (inactive) | 0.764 | -1.37 | -3.42 (inactive) |
| CC(C)=CCCC(C)=CCON=C1C[C@@H](O)[C@@H](O)[C@@H]2[C@@H]3C(=O)N(c4cccc(Oc5ccccc5)c4)C(=O)[C@@H]3CC[C@H]12 | 0.827 (inactive) | -0.256 | 0.395 | -0.963 (inactive) |
| CC(=O)OC[C@H]1O[C@H](CC=NOC(C)CN2CCCCc3nc(C)c(C)cc32)C=C[C@@H]1OC(C)=O (some centres not stated) | 0.231 (inactive) | 0.646 | -0.445 | -3.74 (inactive) |
| C[C@@H]1CC[C@H]2C(=O)O[C@@H](COc3ccc(C(C)(C)C)cc3)CN2[C@H]1c1ccc(Br)cc1 | -0.382 (inactive) | 0.619 | 0.907 | 0.503 (inactive) |
| O=C1[C@H]2[C@H]3[C@H](O)[C@H](O)CC(=NO[C@@H]4O[C@H](CO)[C@@H](O)[C@H](O)[C@H]4O)[C@H]3CC[C@H]2C(=O)N1c1ccc(F)cc1F | 0.391 (inactive) | 0.502 | -0.652 | -7.01 (inactive) |

Source: PubChem BioAssay
